# Source: PubChem BioAssay (National Center for Advancing Translational Sciences (NCATS))
# A selection: hits, their analogues and other compounds. The true share with any hit is near 3%.
# TR SRC2 fluor cs – Total Fluorescence Counterscreen for Inhibitors of the Interaction of Thyroid Hormone Receptor and Steroid Receptor Coregulator 2; TRb/SRC2 Texas Red total fluorescence interference; Potency, µM (doses to about 106 µM), inactives show at the top dose fluorescence change, negative = quenching; hit rate 0.29% among 280,000; AID 1479, 2009; active means well fitted curve in either direction with a large enough effect; inconclusive means small, poorly fitted or top-dose-only effect
#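 Human TRβ ligand-binding domain (0.6 uM) and Texas Red SRC2 peptide (20 nM) in Tris buffer with 1 uM T3 and 5% DMSO were incubated with pinned compound for 5 hr at ambient temperature. Total fluorescence was computed as S + 2P (555/632 nm).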
# Tau fibril FP – qHTS for Inhibitors of Tau Fibril Formation, Fluorescence Polarization. Microtubule-associated protein tau (Homo sapiens), P10636. K18 P301L tau heparin fibrillization, Alexa594 FP, 6 h. Potency, µM (highest dose often 57.7 µM), without a hit: at the top dose activity, negative = inhibition, usual class: inhibitors. hit rate 0.39% among 280,000; further: nearly all actives have a fitted effect of over 55% in size
# Target sequence (P10636 561-689 P618L limits assumed): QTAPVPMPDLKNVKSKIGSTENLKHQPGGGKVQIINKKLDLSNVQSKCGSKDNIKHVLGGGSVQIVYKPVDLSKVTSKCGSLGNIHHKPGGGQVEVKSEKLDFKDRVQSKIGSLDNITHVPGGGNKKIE
#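 Human K18 P301L fragment (15 uM unlabeled plus 0.24 uM Alexa 594-labeled) in 100 mM sodium acetate pH 7 with compound, aggregation induced by 20 uM heparin for 6 hr at 37 C. ThT (30 uM) added for 1 hr, then Alexa 594 FP read.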
# TRb-SRC2 inh – qHTS for Inhibitors of the Interaction of Thyroid Hormone Receptor and Steroid Receptor Coregulator 2 | TRbeta-SRC2 peptide binding, fluorescence polarization; receptor liganded with 1 µM T3 | hit rate 0.065% among 280,000 | Potency, µM (titrated, usually from 106 µM), without a hit: top-dose activity change, negative = inhibition, most hits filed as inhibitors | Thyroid hormone receptor beta (Homo sapiens), P10828;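 further: plate controls were bound peptide for no effect and peptide without receptor for full effect; nearly all actives have a fitted effect of over 50% in size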
# Target sequence (P10828 whole entry, looked up): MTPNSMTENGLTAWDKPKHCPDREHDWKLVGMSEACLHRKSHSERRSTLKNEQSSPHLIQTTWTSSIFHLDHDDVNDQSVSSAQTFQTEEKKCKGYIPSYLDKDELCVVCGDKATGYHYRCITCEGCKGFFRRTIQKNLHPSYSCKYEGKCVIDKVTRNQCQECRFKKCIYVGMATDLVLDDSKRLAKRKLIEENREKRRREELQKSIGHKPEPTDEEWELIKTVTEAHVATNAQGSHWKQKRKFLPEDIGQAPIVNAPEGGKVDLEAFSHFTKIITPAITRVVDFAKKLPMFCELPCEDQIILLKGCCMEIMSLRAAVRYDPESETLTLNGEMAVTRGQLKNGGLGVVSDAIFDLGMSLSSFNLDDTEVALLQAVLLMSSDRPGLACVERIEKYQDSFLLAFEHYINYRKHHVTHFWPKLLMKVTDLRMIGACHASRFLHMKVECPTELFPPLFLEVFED
#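 Decrease in fluorescence polarization of 20 nM Texas Red SRC2 coactivator peptide flagged inhibition of its binding to 0.6 uM TRb LBD; 1 uM T3 included, incubation 5 hr, ex 555/em 632 nm.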
# Tau fluor cs – Counterscreen qHTS for Inhibitors of Tau Fibril Formation, Fluorescence Polarization; tau K18 P301L Alexa594 fluorescence, heparin fibrillization; Potency, µM (top dose mostly 57.7 µM), without a hit: top-dose activity change, negative = decrease; hit rate 0.93% among 280,000; further: nearly all actives have a fitted effect of over 55% in size
#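 Human K18 P301L tau (15 uM unlabeled plus 0.24 uM Alexa 594-labeled, final) in 100 mM sodium acetate pH 7 was mixed with compound and 20 uM heparin and incubated 6 hr at 37 C.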
# Tau fibril ThT – qHTS for Inhibitors of Tau Fibril Formation, Thioflavin T Binding; AID 1460, 2008; recombinant tau K18 P301L (four-repeat tau fragment), heparin-induced fibrillization, ThT fluorescence; Potency, µM (highest dose often 57.4 µM), for inactives: at the top dose activity, negative = inhibition, hits mostly inhibitors; Microtubule-associated protein tau (Homo sapiens), P10636; hit rate 2.1% among 270,000; further: nearly all actives have a fitted effect of over 55% in size
#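 In this qHTS, human K18 P301L tau is incubated with compound and heparin for 6 hr at 37 C, and Thioflavin T fluorescence then reports fibril load.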
# * marks the source's active call; other numbers are inactive results; ? = inconclusive; · = no result shown; ! = not confirmed by another sample; [ ] = remark or other dose. Unless noted, the call rests on the fitted dose curve; in most records, active means well fitted curve in the direction sought with a large enough effect; inconclusive means small, poorly fitted or top-dose-only effect, or another doubt; inactive means no such curve, though single readings can be large; an effect the other way counts as inactive or inconclusive. Unless noted, on the % scale 0 is the no-effect control and ±100 the full control effect; potency means the concentration at half of the fitted maximal effect.
SMILES,TR SRC2 fluor cs,Tau fibril FP,TRb-SRC2 inh,Tau fluor cs,Tau fibril ThT
OC[C@@H]1[C@@H](c2ccc(F)cc2)C(c2ccccc2)=NN1c1ccccc1,0%,13%[81.3 µM],-1%,16µM*[quencher],?
Cc1cc(NS(=O)(=O)c2ccc(NC(=O)COc3cc(C)c(Br)cc3C(C)C)cc2)no1,0%,?,14%,-11%,?
CNC(=O)c1c(NC(=O)c2nc3ccccc3s2)sc2c1CCC2,-15%,12%,10%,?,7.1µM*
N#C/C(=C\c1coc2ccccc2c1=O)C(N)=S,-2%,-7%,7%,-10%,-14%
CCOC(=O)c1ccc(COC(=O)c2ccc3c(c2)-c2ccccc2C3=O)cc1,-2%,2%,0%,-25%,?
COCc1cc(=O)n2[nH]c(-c3ccsc3-n3c(C)ccc3C)cc2n1,-20%,?,7%,?,22µM*
CCN(CC)S(=O)(=O)c1ccc(/C=C/C(=O)Nc2ccc(N3CCOCC3)cc2)cc1,-4%,?,-3%,32µM*[quencher],16µM*
O=C(CCNC(=O)c1ccccc1)N=Nc1c(O)[nH]c2ccccc12,-3%,0%,3%,2%,-12%
COc1cc(/C=C/c2ccc3cccc([N+](=O)[O-])c3n2)ccc1OCC(=O)O,-15%,7%,-1%,-3%,?
Cc1ccc(CN(Cc2cc3cc4c(cc3[nH]c2=O)OCCO4)Cc2nnnn2Cc2ccco2)cc1,-1%,?,-6%,-29%,35µM*
COc1ccc2c(c1)C(=O)[C@H](OC(=O)NCc1ccco1)[C@@H](c1ccc(OC)c(Br)c1)O2,-2%,2%,4%,-7%,-14%
CC1CCC(C(=O)O)NC1c1cccc(N2CCCC2=O)c1 (configuration not stated),?,-2%[11.6 µM],4%[11.2 µM],-3%[11.6 µM],0%[11.5 µM]
CCOc1ccc2c(c1)-c1c(ssc1=S)C(C)(C)N2,0%,-2%,-5%,13µM*[quencher],13µM*
[O-][N+]1=c2ccc(Nc3ccccc3)cc2=NC12CCCCC2,-3%,?,?,?,7.1µM*
CCCCCC(=O)Nc1nc(C)c(-c2csc(Nc3cc(Cl)ccc3C)n2)s1,4%,7%,0%,?,?
CCOc1cc(-c2cc(-c3ccc(C)cc3)nc(N)c2C#N)ccc1O,-2%,-15%,5%,?,-11%
CC1CCC(C(C)C)[C@H](O)C1 (some centres not stated),1%,-2%,8%,-2%,1%
CCOC(=O)c1ccc(N2CCN(c3cccc(Cl)c3)CC2)c(NC(=O)Nc2ccc(OC)cc2OC)c1,-1%,3%,4%,-6%,1%
COc1ccc(N(CC(=O)N2CCc3ccccc3C2)S(=O)(=O)c2ccc(C)cc2)cc1Cl,-3%,-10%,2%,-18%,-4%
CCN1/C(=C/c2ccc3cc(C)ccc3[n+]2C)Sc2ccc3sccc3c21,7%,4%,4%,3.2µM*[fluorescent],1.6µM*
COc1cc(Nc2c3c(nc4ccccc24)CCCC3)cc(OC)c1OC,4%,1%,-3%,-24%,?
O=C(Nn1c(O)c(C=C2N=c3ccccc3=N2)sc1=S)c1ccccc1,0%,-2%,-2%,14µM*[quencher],14µM*
O=C(/C=C/c1ccccc1Cl)Nc1nc(-c2cccs2)ns1,-4%,?,4%,?,-7%
O=C(NCC(c1cccnc1)N1CCc2ccccc21)C(=O)Nc1ccccc1F (configuration not stated),0.32µM*[quencher],6%,-16%,?,-9%
Brc1ccc(C=Nc2ccc(Nc3ccccc3)cc2)s1,-2%,?,-2%,11µM*[quencher],10µM*
SMILES,TR SRC2 fluor cs,Tau fibril FP,TRb-SRC2 inh,Tau fluor cs,Tau fibril ThT
Cc1cc(-c2csc(N)n2)c(C)n1Cc1ccco1,4%,-13%,0%,?,16µM*
CNCC(=O)NCC(=O)N[C@@H](Cc1ccccc1)C(=O)N[C@@H](CC(C)C)C(=O)O,-1%,-2%,11%,-1%,4%
Cc1ccc(C)n1-c1c(C(=O)NCCC(C)C)sc2ncccc12,-6%,-1%,5%,-13%,-13%
Cc1ccc(NC(=S)NNC(=O)c2ccc(N3CCOCC3)c([N+](=O)[O-])c2)cc1Cl,-1%,?,-2%,?,11µM*
Cc1oc(/N=C/c2c(O)ccc3ccccc23)c(C#N)c1C,6%,?,12%,-30%,18µM*
CC(=C\c1ccco1)/C=C1/SC(=S)N(CC(=O)O)C1=O,-1%,?,-4%,?,4µM*
O=C(/C=C/c1cccc([N+](=O)[O-])c1)n1cnc2ccccc21,-1%,?,11%,?,13µM*
Cc1ccc(NC(=O)CN2C(=O)C(c3ccccc3)=NC23CCCCC3)cc1C,-1%,-12%,1%,-18%,2%
CCc1ccc(NC(=O)CCc2c(C)nn(-c3ccc(N4CCCC4)nn3)c2C)cc1,3%,9%,8%,-13%,?
CN(C)c1ccc(NC(=S)NC(=O)/C=C/c2ccco2)cc1,-3%,-13%,-5%,-23%,?
Cc1cccc(NC(=O)c2ccc(-n3cccn3)c([N+](=O)[O-])c2)c1,0%,0%,-3%,?,6.3µM*
COc1ccc(OC)c(NC(=O)c2cnc(Nc3ccccc3OC)c3ccccc23)c1,0%,-3%,0%,?,-11%
CC1COCc2cc3c(cc21)C(C)(C)C(C)C3(C)C (configuration not stated),-2%[201 µM],·,5%[201 µM],·,·
O=C(NN1C(=O)/C(=C/C=C/c2ccco2)SC1=S)c1ccncc1,-20%,?,-4%,?,·
O=C1/C(=C/c2ccc([N+](=O)[O-])cc2)C=C(c2ccccc2)N1c1ccc(O)cc1,-3%,-5%,-7%,11µM*[quencher],5.6µM*
CC(/C=C1\SC(=O)N(CC(=O)Nc2cccc(O)c2)C1=O)=C\c1ccccc1,1%,16µM*,2%,6.3µM*[quencher],-27%
Clc1ccc(Nc2c(-c3ccccc3Cl)nc3ccc(Cl)cn23)cc1,2%,6%,-3%,-20%,0%
CC(C)(C)c1ccc(/C=C/C(=O)Nc2ccc3c(c2)OCCO3)cc1,-4%,?,6%,10µM*[quencher],?
Oc1ccc2oc3c(c2c1/C=N/n1cnnc1)CCCC3,-1%,1%,10%,-5%,2%
NC(=O)c1cccc(N=Cc2cc(Cl)cc(Cl)c2O)c1,-5%,11%,-5%,4%,1%
